From ChEMBL document CHEMBL3433997, “St. Jude Leishmania screening dataset” (2016)

target: Glucose transporter (Leishmania mexicana) (UniProt O61059); test: ST_JUDE_LEISH: Cytotoxicity at 2uM final concentration against transgenic Leishmania Mexicana promastigotes LmGT2 that are glucose transport deficient and complemented with the L. Mexicana glucose transporter 2. Activity is measured by DNA content using SYBR green in vitro; assay type: functional

| SMILES | inhibition [%] |
| --- | --- |
| O=[N+]([O-])c1cccc(NC(=S)N2CCCN(Cc3ccc(C(F)(F)F)cc3)CC2)c1 | 3.25 |
| CCCN(CCC)CCCOc1ccc(C(=O)c2c(-c3ccc(OCCCN(CCC)CCC)cc3)oc3ccc(Cl)cc23)cc1 | 31.1 |
| CN1CCC(Oc2cc(NC(=O)Nc3ccc(-c4ccncc4)c(Cl)c3)ccc2Cl)CC1 | 9.26 |
| O=C(Nc1cccc(-c2ccc(-c3nc4cc(C(F)(F)F)ccc4[nH]3)cc2)c1)c1c[nH]cn1 | 0.52 |
| CN1CCN(c2ccnc3cc4c(cc23)N(Cc2ccccc2)CC4)CC1 | 0.13 |
| COc1cc(NC(=O)N2CCOC(CCN3CCC4(CCc5ccccc54)CC3)(c3ccc(Cl)c(Cl)c3)C2)cc(OC)c1OC (stereo not given) | 14.1 |
| NC1CCCN(Cc2cccc(-c3ccc(-c4nc5ccccc5[nH]4)s3)c2)C1 (stereo not given) | 1.78 |
| CN(C)Cc1cccc(-c2cc3c(-c4cnn(C)c4)c(Cl)cnc3[nH]2)c1 | 94.2 |
| Oc1ccc(CNCC2CCN(CC3CCCCC3)CC2)cc1 | 5.43 |
| COc1cc(-c2nc3c4ccccc4c4ccccc4c3[nH]2)cc(OC)c1OC | 1.58 |
| CN(C)CCC1CCCc2ccc(NC(=O)Nc3cccc(Cl)c3Cl)cc21 (stereo not given) | 1.03 |
| O=C(Nc1ccc(N2CCCN(Cc3cccc(F)c3)CC2)cc1)c1ccc(F)cc1 | 5.51 |
| Cc1cc(=O)[nH]c2cc(Nc3ccnc(Nc4cccc(C(N)=O)c4)n3)ccc12 | 3.24 |
| COc1ccc2c(N/N=C/c3ccccc3[N+](=O)[O-])cc(C)nc2c1 | 2.99 |
| CN1CCN(CCCN(Cc2cccc(-c3ccc(CNCCc4ccccc4)cc3)c2)C(=O)Nc2ccccc2)CC1 | 1.35 |
